Pf Dd2 inh = qHTS Primary assay for Inhibitors of Plasmodium falciparum Dd2 growth in vitro. P. falciparum Dd2 growth, SYBR Green, 72 h. Potency, µM (highest dose often 28.9 µM), usual class: inhibitors. 4.3% of 120,000 active. AID 1347417, 2020; active = well fitted inhibition curve with a large enough effect; note: nearly all actives have a fitted effect of over 65% in size
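Infected erythrocytes (Dd2, 0.3% parasitemia, 2.5% hematocrit final) are added to compound in RPMI-1640/Albumax II medium, grown 72 h at 37C in low oxygen, then lysed with saponin/Triton-X containing SYBR Green and read by fluorescence.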
Each line names hits and unclear results; the compound was inactive in the other large screens. Only a selection was taken, and hits are over-represented in it overall.

Cc1ccc(CNC(=O)c2ccc3c(c2)c(C)c(C)n3Cc2ccccc2)o1	none
CCN(CC)C(=O)[C@@H](C)C1CC[C@@]2(C)Cc3sc(Nc4c(Cl)cccc4Cl)nc3[C@@H](C)[C@@H]2[C@H]1O (some centres undefined)	Pf Dd2 inh 13µM
CCOc1nccnc1NC1CCN(C(=O)NC)CC1	none
COCC(=O)N1CCN(C(=O)CSCC(=O)O)C[C@H]1C(=O)N[C@H]1CCCNC1=O	none
O=C(COc1ccc(F)cc1)N1CCC2(CC1)CN(C1CCC1)CC2CO (centres undefined)	none
NC(=O)c1ccc(CC2CCN(C(=O)C3CC=CC3)CC2)cc1	none
Cc1nc(N2CCCCC2)n(CC(=O)Nc2cccc(F)c2)c(=O)c1C	Pf Dd2 inh 4µM
O=C(NCc1noc(Cc2cccs2)n1)C1NCCc2[nH]cnc21 (centres undefined)	none
CN1CC(=O)N(C2CCCNC2)Cc2c(NCCc3cccc(F)c3)ncnc21 (centres undefined)	none
CC(=O)N1CCc2c(nc(-c3ccccn3)nc2N(C)CCCN(C)C)C1	none
CCC[C@H]1C[C@H]1C(=O)N1CCC2(CCC(=O)N(CC(N)=O)C2)CC1	none
COc1ccc(C2Cn3nnc(-c4noc(COc5cccc(C)c5)n4)c3CO2)cc1 (centres undefined)	Pf Dd2 inh 10µM
COc1cccc(CN2CCCC(c3ccc(C(=O)O)cc3)C2)c1OC (centres undefined)	none
O=C1NC2(Cc3ccccc31)CN(Cc1c[nH]c3ccccc13)C2	none
COc1ccccc1NC(=O)c1c(NC(=O)c2ccco2)sc2c1CCC(C(C)(C)C)C2 (centres undefined)	none
Cc1cccc(N2CCN(C(=O)C3CCN(S(=O)(=O)c4c(C)noc4/C=C/c4ccccc4F)CC3)CC2)c1C	none
CCOC(=O)c1ccccc1NC(=O)Nc1cc2c(cc1N1CCCC1)n(C)c(=O)n2C	none
COc1ccc(OC)c(NC(=O)C2CCN(C(=O)N3CC4CC(C3)[C@H]3CCCC(=O)N3C4)CC2)c1 (some centres undefined)	none
CCCSCCCNC(=O)c1ccc2c(c1)sc1nc(-c3ccc(OCC)cc3)cn12	Pf Dd2 inh 3.55µM
COc1ccc(NC(=O)c2c(-c3cnn(C)c3NCc3ccccc3)noc2C)cc1	none
Cc1nc(CN2CC3(CCN(C)C3)c3cc(C(=O)NCc4cccs4)ccc32)cs1 (centres undefined)	none
COCC(=O)NC1CCC12CCN(C(=O)c1cccs1)CC2 (centres undefined)	none
COc1ccc(-c2nc(C)nc3c2CCN(Cc2cccn2C)CC3)cc1	none
Cc1ccc(S(=O)(=O)c2nc(-c3ccco3)oc2SCC(C)C)cc1	none
COc1ccc(-c2noc([C@@H]3CCCN3C(=O)COc3cccc(C)c3)n2)cc1OC	none
CCC(C(=O)Nc1ccc2c(c1)CN(Cc1ccccc1OC)C(=O)C(C)O2)c1ccccc1 (centres undefined)	Pf Dd2 inh 2.5µM
Cc1cccc(-n2ncc(C(=O)N3CCN(c4ccc(C)cc4C)CC3)c2C2CCN(C(=O)OC(C)(C)C)CC2)c1	none
NC(=O)[C@H](CC1CCCCC1)NC(=O)[C@@H]1CN(C(=O)c2cccnc2)CCN1C(=O)C1CCCCC1	none
CNC(=O)[C@@H]1CN(C(=O)CCc2ccccc2OC)C[C@H]1COC	none
COC(=O)[C@H]1CN(S(C)(=O)=O)CCN1S(C)(=O)=O	none
Clc1ccc(-c2cnc([C@@H]3COCCN3Cc3ccccc3)[nH]2)s1	none
Cc1ccc(C2=NC3(CCN(C(=O)c4cccc(C)c4)CC3)ON2)cc1	none
O=S(=O)(c1ccccc1C(F)(F)F)N1CCC2(CCCNC2)C1 (centres undefined)	Pf Dd2 inh 7.9µM
CCc1ccc(S(=O)(=O)N(C)CC2CCOC2)cc1 (centres undefined)	none
CC(C)CNC(=O)C1Cn2cccc2C(=O)N1Cc1cccnc1 (centres undefined)	Pf Dd2 inh 7.9µM
O=C(NCCc1ccc(Cl)cc1)c1nc(-c2ccc(Cl)nc2)c2cnccn12	Pf Dd2 inh 8.9µM
Cn1c(C(=O)NC2CCN(Cc3ccccc3)CC2)cc2c1CCN(Cc1ccccc1)C2	none
CCc1nc2c(c(-c3ccc(OC)cc3)n1)CCN(C(=O)c1ccccc1)CC2	none
CC(C)=CCn1c(-c2cc(C)oc2C)cn2cc(C(=O)N[C@@H](C)C(N)=O)nc2c1=O	none
Cc1ccc(NC(=O)Cn2c(-c3cccc(Cl)c3)nc(C)c(CCO)c2=O)cc1	none
O=C(NCCc1ccccc1)C1Cn2cccc2C(=O)N1Cc1ccccc1 (centres undefined)	none
COc1ccc(-c2cc3ccc(O)c(CN4CCOCC4)c3oc2=O)cc1	Pf Dd2 inh 11µM
CN(c1ccccc1)c1cc(=O)c2ccnc(NCCc3ccccn3)c2o1	none
C=CCNC(=O)c1ccc2cncn2c1	none
CC(NC(=O)c1ccc2cccc(F)c2n1)c1ccccc1-n1cccn1 (centres undefined)	none
O=C(NC1CCCC1)C1CCCN(c2nc(-c3ccccc3)nc3c2CCC3)C1 (centres undefined)	none
Cc1cnn(C)c1S(=O)(=O)NC1CC(c2cc(N3CCCC3)ncn2)C1 (centres undefined)	none
CCOC(=O)c1sc(NC(=O)c2nc3nc(C)cc(C(F)F)n3n2)c(C(=O)OC)c1C	none
NC(=O)[C@@H](Cc1c[nH]c2ccccc12)NC(=O)[C@@H]1[C@@H](NC(=O)NC2CCCCC2)CCN1C(=O)c1cnccn1	none
Cc1ccc(NC(=O)C2CCCN(S(=O)(=O)c3cccc4nsnc34)C2)cc1C (centres undefined)	none
CN(Cc1ccc(C(F)(F)F)cc1)Cc1cccc(C(F)(F)F)c1	none
O=C(C1CCN(S(=O)(=O)c2cccc3nonc23)CC1)N1CCN(c2ccccc2)CC1	none
Cc1noc(C)c1-c1cc(-c2ccccc2C(F)(F)F)cn2cncc12	Pf Dd2 inh 6.3µM
CN(C)c1cccc(NC(=O)C2=NO[C@@H]3CN(Cc4ccc(F)cc4)C[C@H]23)c1	none
Cc1cc(C)c([S+](=O)([O-])c2nnn3c2nc(NCc2ccncc2)c2ccccc23)c(C)c1	Pf Dd2 inh 2.2µM
O=C(Nc1sc2c(c1C(=O)Nc1ccccc1Cl)CCCC2)c1ccccc1F	none
Cc1ccc(-c2nc(C3CC(=O)N(C4CCCCC4)C3)no2)cc1 (centres undefined)	none
COc1ccccc1CCC(=O)NC1CCN(c2cc(C(F)(F)F)nc(C)n2)CC1	none
CCCNC(=O)C1N(C(C)C)C(=O)C12CCCC2 (centres undefined)	none
CC(=O)Nc1cccc(NC(=O)Cc2csc(COc3cccc(C)c3)n2)c1	none
c1ccc(C(CNc2nccc(-c3ccncc3)n2)N2CCOCC2)nc1 (centres undefined)	none
CN1C(=O)C2(CCN(Cc3ccsc3)C2)c2ccccc21 (centres undefined)	Pf Dd2 inh 5.6µM
COc1ccc2c(c1)OCC(CNC(=O)c1noc3c1CCCC3)C2 (centres undefined)	none
COc1ccc(Cn2ccc3nc(C)c(C(=O)N4CCN(c5cccc(OC)c5)CC4)cc3c2=O)cc1	Pf Dd2 inh 13µM
O=C(N[C@@H]1CN(C(=O)Nc2ccc(OC(F)(F)F)cc2)CCC[C@H]1O)c1ccc(OCCN2CCOCC2)cc1	none
COCCN1CCCCCC(O)c2cc(C(=O)NCc3cc(F)cc(F)c3)ccc21 (centres undefined)	Pf Dd2 inh 13µM
CN(Cc1ccc(-n2cccn2)cc1)C(=O)CCn1nnnc1CN1CCOCC1	none
COc1cc(=O)n2c(c1C(=O)Nc1ccc(C#N)cc1)CCCC2	none
CS(=O)(=O)CCc1nc(-c2ccco2)nn1-c1cccc(F)c1	none
COc1cc(CN2CC=C(C)CC2)ccc1OCC(O)CN1CCSCC1 (centres undefined)	none
CCc1cc(=O)n(CC(=O)Nc2ccc(C)c(Cl)c2)c(N2CCOCC2)n1	none
